# Assay results taken from the supplement of paper PMC4022240.
# ± gives the standard deviation.
# T1: HaloTag-ATRX ADD domain (163-292)
# T1 chain: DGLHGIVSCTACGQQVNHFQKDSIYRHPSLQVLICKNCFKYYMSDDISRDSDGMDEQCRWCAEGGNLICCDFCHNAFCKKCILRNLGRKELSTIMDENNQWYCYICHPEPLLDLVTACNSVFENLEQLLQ
# Assays:
# Experiment in all cases: peptide microarray binding signal (635 nm), min-max normalized on array (fraction of array maximum); higher = stronger binding
# [1] = target: T1, HaloTag-ATRX ADD domain (163-292)
# Protocol: (§1)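 Histone 13-mer peptides were synthesized as cellulose conjugates with a C-terminal 20-atom PEG linker and printed in triplicate on nitrocellulose. The sequence given is the unmodified backbone; PTMs (Kme1/2/3, Kac, Sph/Tph, Rme/Rme2a/Rme2s, Rcit) are listed in the label and the 'peptide modifications' condition. Slides were probed at 4 °C for 1 h with biotin-labelled (HQ)5-HaloTag reader fusions (ATRX-ADD, ING2-PHD) then streptavidin-Alexa647, or with rabbit histone antibodies then anti-rabbit Alexa647. The mean 635 nm signal of the triplicate spots was scaled 0-1 between the lowest and highest values on each array.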
# [2] = target: HaloTag-ING2 PHD (mouse Ing2 200-280)
# Protocol: as §1
# [3] = target: anti-H3K4me3 antibody ab8580
# Protocol: as §1
# [4] = target: anti-H3K9me3 antibody ab8898
# Protocol: as §1
# [5] = peptide region: H2B 1-13, binder concentration: 1:2,000 dilution
# [6] = peptide region: H2B 1-13, binder concentration: 1:10,000 dilution
# [7] = peptide region: H2B 7-19, peptide modifications: H2BK11ac H2BK12ac H2BS14ph, binder concentration: 1:2,000 dilution
# [8] = peptide region: H2B 7-19, peptide modifications: H2BK11ac H2BK12ac H2BS14ph, binder concentration: 1:10,000 dilution
# [9] = peptide region: H2B 1-13, peptide modifications: H2BS6ph, binder concentration: 1:2,000 dilution
# [10] = peptide region: H2B 1-13, peptide modifications: H2BS6ph, binder concentration: 1:10,000 dilution
# [11] = peptide region: H2A 11-23, peptide modifications: H2AK15ac H2AT16ph, binder concentration: 1:2,000 dilution
# [12] = peptide region: H2A 11-23, peptide modifications: H2AK15ac H2AT16ph, binder concentration: 1:10,000 dilution
# [13] = peptide region: H2B 1-13, peptide modifications: H2BK5ac, binder concentration: 1:2,000 dilution
# [14] = peptide region: H2B 1-13, peptide modifications: H2BK5ac, binder concentration: 1:10,000 dilution
binder,measurement,setting,value
PEPAKSAPAPKKG [H2B 1-13 P E P A K S A P A P K K G],peptide microarray binding signal,"[1]; peptide region: H2B 1-13, binder concentration: 50 nM",0.00715 ± 0.00022
same,peptide microarray binding signal,"[1]; peptide region: H2B 1-13, binder concentration: 500 nM",0.00119 ± 0.0002
same,peptide microarray binding signal,"[2]; peptide region: H2B 1-13, binder concentration: 10 nM",0.00197 ± 0.00013
same,peptide microarray binding signal,"[2]; peptide region: H2B 1-13, binder concentration: 100 nM",0.00149 ± 7.7e-05
same,peptide microarray binding signal,[3]; [5],9.44e-05 ± 1e-06
same,peptide microarray binding signal,[3]; [6],0.000342 ± 7.5e-06
same,peptide microarray binding signal,[4]; [5],0.000257 ± 2.6e-05
same,peptide microarray binding signal,[4]; [6],0.000807 ± 2.9e-05
APAPKKGSKKAVT [H2B 7-19 A P A P Kac Kac G Sph K K A V T],peptide microarray binding signal,"[1]; peptide region: H2B 7-19, peptide modifications: H2BK11ac H2BK12ac H2BS14ph, binder concentration: 50 nM",0.00197 ± 4e-05
same,peptide microarray binding signal,"[1]; peptide region: H2B 7-19, peptide modifications: H2BK11ac H2BK12ac H2BS14ph, binder concentration: 500 nM",0.00252 ± 9e-05
same,peptide microarray binding signal,"[2]; peptide region: H2B 7-19, peptide modifications: H2BK11ac H2BK12ac H2BS14ph, binder concentration: 10 nM",0.0046 ± 0.00019
same,peptide microarray binding signal,"[2]; peptide region: H2B 7-19, peptide modifications: H2BK11ac H2BK12ac H2BS14ph, binder concentration: 100 nM",0.00163 ± 3.3e-05
same,peptide microarray binding signal,[3]; [7],0.00215 ± 8.8e-05
same,peptide microarray binding signal,[3]; [8],0.000628 ± 6.7e-06
same,peptide microarray binding signal,[4]; [7],0.000423 ± 1.8e-05
same,peptide microarray binding signal,[4]; [8],0.00075 ± 4e-05
PEPAKSAPAPKKG [H2B 1-13 P E P A K Sph A P A P K K G],peptide microarray binding signal,"[1]; peptide region: H2B 1-13, peptide modifications: H2BS6ph, binder concentration: 50 nM",0.00342 ± 3.7e-05
same,peptide microarray binding signal,"[1]; peptide region: H2B 1-13, peptide modifications: H2BS6ph, binder concentration: 500 nM",0.00543 ± 0.00012
same,peptide microarray binding signal,"[2]; peptide region: H2B 1-13, peptide modifications: H2BS6ph, binder concentration: 10 nM",0.00346 ± 0.00017
same,peptide microarray binding signal,"[2]; peptide region: H2B 1-13, peptide modifications: H2BS6ph, binder concentration: 100 nM",0.00425 ± 0.00022
same,peptide microarray binding signal,[3]; [9],0.00245 ± 6.6e-05
same,peptide microarray binding signal,[3]; [10],0.000799 ± 8.3e-06
same,peptide microarray binding signal,[4]; [9],0.00068 ± 1e-05
same,peptide microarray binding signal,[4]; [10],0.000923 ± 9.6e-06
RAKAKTRSSRAGL [H2A 11-23 R A K A Kac Tph R S S R A G L],peptide microarray binding signal,"[1]; peptide region: H2A 11-23, peptide modifications: H2AK15ac H2AT16ph, binder concentration: 50 nM",0.006489 ± 4.3e-05
same,peptide microarray binding signal,"[1]; peptide region: H2A 11-23, peptide modifications: H2AK15ac H2AT16ph, binder concentration: 500 nM",0.0117 ± 0.00031
same,peptide microarray binding signal,"[2]; peptide region: H2A 11-23, peptide modifications: H2AK15ac H2AT16ph, binder concentration: 10 nM",0.00722 ± 0.0003
same,peptide microarray binding signal,"[2]; peptide region: H2A 11-23, peptide modifications: H2AK15ac H2AT16ph, binder concentration: 100 nM",0.0188 ± 0.00091
same,peptide microarray binding signal,[3]; [11],0.000925 ± 7.2e-05
same,peptide microarray binding signal,[3]; [12],0.00103 ± 2.8e-05
same,peptide microarray binding signal,[4]; [11],0.000513 ± 2.1e-05
same,peptide microarray binding signal,[4]; [12],0.000923 ± 2.5e-05
PEPAKSAPAPKKG [H2B 1-13 P E P A Kac S A P A P K K G],peptide microarray binding signal,"[1]; peptide region: H2B 1-13, peptide modifications: H2BK5ac, binder concentration: 50 nM",0.005486 ± 3.9e-05
same,peptide microarray binding signal,"[1]; peptide region: H2B 1-13, peptide modifications: H2BK5ac, binder concentration: 500 nM",0.0105 ± 0.00072
same,peptide microarray binding signal,"[2]; peptide region: H2B 1-13, peptide modifications: H2BK5ac, binder concentration: 10 nM",0.0119 ± 0.00078
same,peptide microarray binding signal,"[2]; peptide region: H2B 1-13, peptide modifications: H2BK5ac, binder concentration: 100 nM",0.0115 ± 0.00093
same,peptide microarray binding signal,[3]; [13],0.00421 ± 0.0021
same,peptide microarray binding signal,[3]; [14],0.00137 ± 4.9e-05
same,peptide microarray binding signal,[4]; [13],0.00192 ± 0.00022
same,peptide microarray binding signal,[4]; [14],0.0019 ± 0.00011
